Source: PubChem BioAssay (National Center for Advancing Translational Sciences (NCATS))
SW480 rereplic – A quantitative high throughput screen for small molecules that induce DNA re-replication in SW480 colon adenocarcinoma cells; SW480 DNA re-replication, Hoechst DNA content imaging, 48 h; Potency, µM (series often up to 46.1 µM), without a hit: at the highest dose re-replication activation, most hits filed as activators; 340,000 tested, 1.8% active; also: % of control where 0% means no effect; nearly all actives have a fitted effect of over 55% in size
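Treated cells incubate 48 hr (37 C, 5% CO2), are stained 40 min with Hoechst, and nuclear fluorescence is enumerated; a rise in nuclei with high DNA signal marks re-replication.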
RORgamma inh – qHTS for inhibitors of ROR gamma transcriptional activity. 310,000 tested, 5.4% active. Potency, µM (highest dose often 53.6 µM), for the others: at the highest dose activity change, negative = inhibition, hits mostly inhibitors. Drosophila S2 Gal4-RORgamma UAS-luciferase reporter, 20 h. AID 2551, 2010; also: % is scaled to controls: 0 for no effect and ±100 for the full control effect; nearly all actives have a fitted effect of over 60% in size
Target sequence (P51450 whole entry, looked up, the tested form may be a part): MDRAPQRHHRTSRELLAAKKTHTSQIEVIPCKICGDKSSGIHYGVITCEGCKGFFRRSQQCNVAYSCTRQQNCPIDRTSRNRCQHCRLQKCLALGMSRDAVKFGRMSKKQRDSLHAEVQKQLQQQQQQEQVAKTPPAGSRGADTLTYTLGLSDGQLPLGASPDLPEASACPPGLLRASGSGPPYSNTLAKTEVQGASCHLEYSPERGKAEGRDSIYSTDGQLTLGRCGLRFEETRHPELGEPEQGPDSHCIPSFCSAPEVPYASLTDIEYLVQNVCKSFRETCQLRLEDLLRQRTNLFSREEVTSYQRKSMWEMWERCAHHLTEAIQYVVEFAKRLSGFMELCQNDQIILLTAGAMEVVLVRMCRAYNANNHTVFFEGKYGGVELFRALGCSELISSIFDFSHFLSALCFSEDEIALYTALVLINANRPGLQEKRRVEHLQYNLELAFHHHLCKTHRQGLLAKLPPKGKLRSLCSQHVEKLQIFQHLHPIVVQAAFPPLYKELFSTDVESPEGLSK
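Stable Schneider cell line, Gal4 DNA-binding domain fused to ROR gamma, UAS-luciferase. Cmpd 1 hr RT → CuSO4 700 uM final → 20 hr RT → luciferase reagent 10 min → luminescence.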
KB-V1 cytotox – qHTS assay for MDR1-selective chemotherapeutics: Primary screen using the drug-selected MDR subline cells KB-V1 | KB-V1 MDR cells viability, CellTiter-Glo, 72 h | Potency, µM (doses to about 46.1 µM), hits mostly cytotoxic | 400,000 tested, 3.4% active | AID 1347076, 2019; also: % is scaled to controls: 0 for no effect and ±100 for the full control effect; nearly all actives have a fitted effect of over 60% in size
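Compound-treated KB-V1 multidrug-resistant cells, 72 h, 37 degrees C; viability by CellTiter-Glo. Fitted qHTS curves give the values.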
MCF10A rereplic – A quantitative high throughput screen for small molecules that induce DNA re-replication in MCF 10a normal breast cells | 350,000 tested, 2.9% active | Potency, µM (highest dose often 46.1 µM), without a hit: top-dose activity, positive = re-replication, hits mostly activators | MCF 10A DNA re-replication, Hoechst nuclear intensity, 48 h; also: % of control where 0% means no effect; nearly all actives have a fitted effect of over 50% in size
KB-3-1 tox – qHTS assay for MDR1-selective chemotherapeutics: Primary screen using the parental adenocarcinoma cell KB-3-1; 400,000 tested, 1.4% active; AID 1347075, 2019; Potency, µM (doses to about 46.1 µM), actives largely listed as cytotoxic; KB-3-1 viability, CellTiter-Glo ATP luminescence, 72 h; also: % is scaled to controls: 0 for no effect and ±100 for the full control effect; nearly all actives have a fitted effect of over 60% in size
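Here the drug-naive KB-3-1 line serves as comparator for MDR sub-line selectivity; cells received compound titrations, 72 h at 37 °C, then CellTiter-Glo readout.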
Gal4-VP16 FLuc – VP16 counterscreen qHTS for inhibitors of ROR gamma transcriptional activity. Drosophila S2 Gal4-VP16 UAS-luciferase, luminescence, 20 h. Potency, µM (highest dose often 53.6 µM), without a hit: top-dose activity, negative = inhibition, hits mostly inhibitors. 310,000 tested, 3.5% active;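 also: Gal4-VP16 expression switched on by copper sulfate through the metallothionein promoter; % is scaled to controls: 0 for no effect and ±100 for the full control effect; nearly all actives have a fitted effect of over 50% in size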
Active calls of the source: *; i = inactive; u = inconclusive; x = not tested or not shown; [ ] = remark or other dose. Compounds with a hit are over-represented: about 10% of the library has one in this group of screens. Calls follow the shape of the dose curve; as a rule, active = well fitted curve in the direction sought with a large enough effect; inconclusive = small, poorly fitted or top-dose-only effect, or another doubt; inactive = no such curve, though single readings can be large; an effect the other way counts as inactive or inconclusive. Potency is read from the fitted curve at half-maximal effect.

SMILES	SW480 rereplic	RORgamma inh	KB-V1 cytotox	MCF10A rereplic	KB-3-1 tox	Gal4-VP16 FLuc
Cc1cc(=O)oc2cc(OCCCC[n+]3ccccc3)ccc12	-0.5%	14.1%	i	9.8%	i	-2.5%
Cc1cccc(Oc2ccccc2NC(=O)CSCC(=O)Nc2cc(C)on2)c1	-2.7%	x	7.31µM*	18.6%	u	x
COCCNC(=O)c1ccc(CN2CCC(Cc3ccccc3)CC2)cc1	u	-38.8%	i	15.5%	i	5.2%
CC(C)OC(=O)C(NC(=O)c1ccccc1)=C1CCCCC1	-1.4%	7.4%	20.6µM*	13.4%	i	-0.7%
CCCC(=O)N1CCC1(C)C(=O)Nc1ncc(C(=O)OC)s1 (stereo not drawn)	x	x	i	x	i	x
COc1ccc(NC(=O)C2CCN(S(=O)(=O)c3cccc(-c4noc(C)n4)c3)CC2)cc1OC	x	x	i	x	i	x
O=C(Nc1ccc(F)cc1F)N1CCc2c(sc3c2CCCC3)C1c1ccc(F)cc1 (stereo not drawn)	x	x	u	x	i	x
Cc1cccc(NC(=O)c2sc3nc(-c4cc5ccc(O)cc5oc4=O)[nH]c(=O)c3c2C)c1	x	x	i	x	i	x
Cc1ccc(NN2C(=O)C=C(c3ccc(Cl)cc3)C2=O)cc1	u	7.08µM*	11.6µM*	14.6µM*	u	8.91µM*
CC(=O)c1cccc(NC(=O)C2Cc3c(-c4cccc(C(C)=O)c4)ccnc3O2)c1 (stereo not drawn)	x	x	20.6µM*	x	i	x
COc1ccc(NC(=O)c2ccc3c(c2)CCN3S(=O)(=O)c2ccc(C)cc2)cc1Cl	x	x	i	x	i	x
CC(C)CCOC(=O)C[N+](C)(C)CCOC1CC2CCC1(C)C2(C)C (stereo not drawn)	-1.2%	-8.1%	i	16.4µM*	i	-2.8%
O=C(O)CCc1c(C(=O)O)[nH]c2cc(Cl)cc(Cl)c12	x	11.9%	x	x	x	-8.0%
O=C(/C=C/c1ccc(O)cc1)c1ccccc1	29.7%	u	i	u	i	-18.4%
COc1cc(/C=C(/C#N)c2nc3ccccc3[nH]2)ccc1OCC(=O)Nc1ccccc1C(C)C	u	8.2%	u	2.91µM*	u	-10.6%
CCOC(=O)c1[nH]c2ccccc2c1NC(=O)C1CCCC1	3.5%	31.0%	i	1.0%	i	0.5%
COc1ccc(/C=C/C(=O)NC(=S)N2CCN(c3ccccn3)CC2)cc1	6.5%	2.51µM*	i	-3.1%	i	12.6µM*
CCS(=O)(=O)Nc1cccc(-c2nc3cccnc3s2)c1	-1.4%	0.2%	i	-3.3%	i	3.4%
COc1cc(CNC(=O)c2sc3ncccc3c2-n2cccc2)cc(OC)c1OC	x	x	i	x	i	x
CNC(=O)COC(=O)/C=C/c1nc2ccccc2s1	u	-1.6%	i	0.651µM*	i	28.6%
CC(C)N(C)c1ncnc2c1ncn2[C@H]1CN(CCc2ccccc2)C[C@@H](CO)O1	x	x	i	x	i	x
Cc1ccc(NC(=O)C(=O)NCC(c2cccnc2)N2CCN(Cc3ccccc3)CC2)cc1 (stereo not drawn)	x	x	i	x	i	x
CCOC(=O)N1CC=C2C(C#N)=C(N)C(C#N)(C#N)[C@H](c3ccsc3)[C@H]2C1	12.4%	2.1%	14.6µM*	12.1%	u	0.4%
COc1ccc(NC(=O)C(C)n2nc(-c3ccc(C)c(C)c3)ccc2=O)cc1OC (stereo not drawn)	x	x	i	x	i	x
CC(C)OC(=O)c1c(NC(=O)c2ccco2)sc2c1CCCCC2	-5.6%	24.6%	i	16.4µM*	i	0.0%
SMILES	SW480 rereplic	RORgamma inh	KB-V1 cytotox	MCF10A rereplic	KB-3-1 tox	Gal4-VP16 FLuc
Cc1ccc2c(C(=O)CN3CCSCC3)c(C)[nH]c2c1	2.3%	0.2%	i	-1.4%	i	-7.7%
COc1ccc(/C=C/N(CCc2ccc(OC)c(OC)c2)C(C)=O)cc1	x	5.3%[10 µM]	x	x	x	-2.3%[10 µM]
COc1ccc2cc(C3CC(c4cccs4)=NN3C(C)=O)c(Cl)nc2c1 (stereo not drawn)	-15.5%	-3.3%	i	8.0%	i	-10.1%
Cc1cccc(NC(=O)/C(C#N)=C/c2ccc(Sc3ccccc3)o2)c1C	u	-13.5%	i	18.4µM*	i	-16.9%
Cc1ccc(NC(=O)c2ccc(Cl)c(N3C(=O)C=CC3=O)c2)cc1	13µM*	7.94µM*	u	14.6µM*	u	3.16µM*
O=C(/C=C/c1cccnc1)c1ccc([N+](=O)[O-])cc1	u	u	i	u	i	u
Cc1ccc(NC(=O)CSc2nnc(-c3cccnc3)s2)cc1	-5.5%	-7.8%	i	0.6%	i	-9.5%
COc1ccc(C(=O)Nc2ccc(S(=O)(=O)Nc3nccnc3OC)cc2)cc1	17.9%	u	18.4µM*	6.9%	u	1.3%
COCCNc1nc(NCc2cccs2)nc2ccsc12	x	x	i	x	i	x
O=C1c2ccccc2C(=O)C12OC2c1ccc(Cl)cc1Cl (stereo not drawn)	u	10µM*	u	11.6µM*	u	u
COC(=O)C[C@H]1C[C@H]2c3cc(NC(=O)C4CCC4)ccc3O[C@H]2[C@H](CO)O1	x	x	i	x	i	x
COc1ccc(/C=N/NC(=O)CCn2cnc3ccccc32)cc1	u	12.6µM*	i	-0.8%	i	u
COc1ccc(CCNC(=O)CSc2nnc(-c3ccc(F)cc3)c3ccccc23)cc1OC	12.0%	14.7%	7.31µM*	8.9%	i	-1.3%
COc1ccc(NC(=O)CN2C(=O)c3ccccc3S2(=O)=O)cc1OC	-3.1%	-13.5%	i	-27.6%	i	-9.7%
COCCNc1nc(Nc2ccc(Cl)cc2F)c2sccc2n1	x	x	u	x	i	x
COc1cc(Cl)nn(-c2ccccc2)c1=O	18.2%	9.7%	i	0.1%	i	1.8%
O=C(O)CCSc1nnc(CNc2ccc(Cl)cc2)n1Cc1ccccc1	0.231µM*	-1.5%	i	1.5%	i	-1.4%
Cc1ccc(C(=O)Nc2ccc(Br)cc2)cc1S(=O)(=O)N1CCOCC1	x	x	4.11µM*	x	10.3µM*	x
COc1ccc(-c2cc3nc(C)n(N)c(=O)c3s2)cc1	-9.6%	1.78µM*	4.61µM*	8.7%	u	1.26µM*
C/C(CC(=O)Nc1ccc(Cl)c(Cl)c1)=N\NC(N)=S	-12.5%	5.62µM*	i	0.5%	i	11.2µM*
